These results are taken from article PMC5540273 (PLoS ONE, 2017).

Each structure is given as a SMILES string. Read-outs that look alike come from different tables or passages of the source.

The subject of one assay is T1, ERK1.
T1 construct: gene MAPK3
Particulars: concentration: 1 μM, replicates: in singlicate; n = 1.

Another assay has as its system T2, ERK2.
T2 construct: gene MAPK1
The conditions noted are these: concentration: 1 μM, replicates: in singlicate; n = 1.

In a further assay the test system is T3, ERK3.
T3 construct: gene MAPK6
The conditions noted are these: concentration: 1 μM, replicates: in singlicate; n = 1.

In a further assay the test system is T4, ERK4.
T4 construct: gene MAPK4
Particulars: concentration: 1 μM, replicates: in singlicate; n = 1.

A further assay concerns T5, ERK5.
T5 construct: gene MAPK7
Particulars: concentration: 1 μM, replicates: in singlicate; n = 1.

The subject of the next assay is T6, ERK8.
T6 construct: gene MAPK15
Particulars: concentration: 1 μM, replicates: in singlicate; n = 1.

A further assay relates to ERN1. Particulars: concentration: 1 μM, replicates: in singlicate; n = 1.
The next assay deals with T7, FAK.
T7 construct: gene PTK2
Particulars: n = 1.

The subject of another assay is FER. Particulars: concentration: 1 μM, replicates: in singlicate; n = 1.
Another assay deals with FES. The conditions noted are these: concentration: 1 μM, replicates: in singlicate; n = 1.
Where [1] appears, read: concentration: 1 μM, replicates: in singlicate.
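Also: KINOMEscan kinase panel screen.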

On to `COc1ccc(NC(=O)c2ccoc2)cc1-c1ccc(C(=O)NCC2CC2)cc1` [GW810437], for which the “%Inh” value in the assay with ERK1 amounted to 0%; in the assay with ERK2, 7%; in the assay on ERK3, 0%; in the assay on ERK4 it was 6%; in the assay on ERK5, 7%; in the assay on ERK8, 0%. The “%Inh” value with ERN1 came to 33%; in the assay with FAK (setting [1]), 0%; in the assay with FER it was 0%; with FES, 7%.
For the compound `O=C(Nc1n[nH]c2nc(-c3ccccc3O)ccc12)C1CC1` [SB-711880], the “%Inh” value in the assay on ERK1 is given as 0%; with ERK2 it was 0%; in the assay on ERK3, 0%; in the assay with ERK4, 0%; in the assay on ERK5, 0%; in the assay with ERK8 it was 82%. Besides, the “%Inh” value in the assay on ERN1, in the assay on FAK (setting [1]), in the assay with FER and in the assay on FES was 0% in each case.
In the case of `Cc1ccc(NC(=O)c2cccc(N3CCCCC3)c2)cc1-c1ccc(C(=O)NCC2CC2)cc1` [GSK1917008], the “%Inh” value in the assay with ERK1 was determined as 2%; in the assay with ERK2 it was 0%; in the assay on ERK3, 100%; in the assay with ERK4, 23%; in the assay with ERK5, 0%; in the assay on ERK8 it was 51%. Moreover, the “%Inh” value in the assay on ERN1 was 17%; in the assay with FAK (setting [1]), 15%; with FER it was 16%; in the assay on FES, 21%.
Regarding `COc1cccc(NC(=O)NCCNc2ccnc(Nc3ccc(F)cc3)n2)c1` [GSK1379879], the “%Inh” value was determined as 0% in the assay on ERK1; 0% in the assay with ERK2; 4% in the assay with ERK3; 25% in the assay on ERK4; 0% in the assay on ERK5; 0% in the assay with ERK8. Besides, the “%Inh” value with ERN1 was 0%; in the assay on FAK (setting [1]), 0%; with FER it was 8%; in the assay on FES, 0%.
On to `Nc1ncnc2scc(-c3ccc(NC(=O)Cc4cc(F)ccc4F)cc3)c12.O=C(O)C(F)(F)F` [SB-731254-M], for which the “%Inh” value with ERK1 worked out at 0%; in the assay with ERK2, 0%; in the assay with ERK3, 0%; in the assay with ERK4, 11%; with ERK5 it was 28%; in the assay with ERK8 it was 0%. For the same compound, the “%Inh” value in the assay with ERN1 is recorded as 34%; in the assay with FAK (setting [1]) it was 4%; with FER, 4%; in the assay on FES it was 0%.
On to `COc1ccc(C2=C(Nc3cccc(O)c3)C(=O)NC2=O)cc1` [SB-390766], for which the “%Inh” value in the assay on ERK1 came out at 0%; in the assay with ERK2, 0%; in the assay on ERK3, 6%; in the assay on ERK4, 22%; with ERK5 it was 100%; in the assay with ERK8 it was 15%. Besides, the “%Inh” value turned out to be 20% with ERN1, 98.1% in the assay on FAK (setting [1]), 0% in the assay on FER and 0% in the assay with FES.
On to `CN1CCN(Cc2ccc(NC(=O)Nc3ccc(N(C)c4ccnc(Nc5ccc(CS(C)(=O)=O)cc5)n4)cc3)cc2)CC1.Cl` [GW827654], for which the “%Inh” value is on record as 0% in the assay with ERK1; 0% in the assay with ERK2; 0% in the assay on ERK3; 0% with ERK4; 0% with ERK5; 78% in the assay on ERK8. Moreover, the “%Inh” value in the assay on ERN1 was found to be 58%; in the assay with FAK (setting [1]) it was 46%; in the assay with FER, 45%; in the assay with FES, 21%.
Regarding `O=C(Nc1n[nH]c2nc(-c3cccc(O)c3)ccc12)C1CC1` [SB-711805], the “%Inh” value in the assay with ERK1 was 0%; in the assay with ERK2 it was 0%; in the assay with ERK3 it was 0%; with ERK4, 0%; in the assay with ERK5, 47%; in the assay with ERK8, 42%. Also, the “%Inh” value is recorded as 0% with ERN1, 0% in the assay on FAK (setting [1]), 36% in the assay on FER and 0% with FES.
Consider `CCn1c(-c2nonc2N)nc2c(-c3ccccc3)ncc(OCCCN)c21.O=C(O)C(F)(F)F.O=C(O)C(F)(F)F` [GSK260205], for which the “%Inh” value in the assay on ERK1, with ERK2, in the assay on ERK3, with ERK4, with ERK5 and in the assay with ERK8 was 0% in each case. The “%Inh” value in the assay on ERN1 was 11%; in the assay with FAK (setting [1]), 0%; in the assay on FER, 10%; in the assay on FES it was 0%.
`CCOc1nccc(-c2c(-c3ccc(F)cc3)ncn2C2CCNCC2)n1` [SB-249175]: the “%Inh” value came out at 0% in the assay on ERK1; 0% in the assay with ERK2; 26% with ERK3; 13% in the assay with ERK4; 12% in the assay with ERK5; 2% with ERK8. Besides, the “%Inh” value in the assay on ERN1 was 1%; in the assay on FAK (setting [1]), 0%; in the assay with FER, 9%; in the assay with FES, 0%.
As to `Cc1ccc(-c2ccc3occ(-c4ccc(S(C)=O)cc4)c3c2)nn1` (stereo not shown), the “%Inh” value was 0% with ERK1; 7% in the assay with ERK2; 0% with ERK3; 0% in the assay on ERK4; 0% in the assay on ERK5; 1% in the assay on ERK8. The “%Inh” value was determined as 1% in the assay with ERN1, 0% in the assay with FAK (setting [1]), 0% in the assay with FER and 5% in the assay on FES.
As to `Cc1nn2c(=O)cc(N3CCO[C@H](C)C3)nc2n1Cc1cccc(Cl)c1Cl` [GSK2373693], the “%Inh” value in the assay on ERK1 is recorded as 0%; in the assay with ERK2 it was 0%; in the assay on ERK3 it was 0%; in the assay on ERK4 it was 19%; in the assay on ERK5, 0%; in the assay with ERK8, 26%. Moreover, the “%Inh” value in the assay with ERN1 amounted to 0%; with FAK (setting [1]) it was 0%; in the assay with FER, 8%; with FES, 0%.
With `CN(C)CCOc1ccc(-c2cc(-c3ccc(Cl)c(O)c3)c(-c3ccncc3)[nH]2)cc1.Cl.Cl` [SB-684387], the “%Inh” value in the assay on ERK1 is on record as 0%; with ERK2, 0%; in the assay on ERK3, 0%; in the assay on ERK4, 40%; with ERK5, 13%; in the assay with ERK8, 7%. The “%Inh” value in the assay with ERN1 was found to be 39%; with FAK (setting [1]) it was 0%; in the assay with FER it was 10%; in the assay with FES it was 10%.
Turning to `O=C(O)C(F)(F)F.O=c1[nH]ccc2nc(N[C@@H]3CCNC3)nc(Nc3cc(Cl)cc(Cl)c3)c12` [GSK2188764], the “%Inh” value with ERK1 is given as 41%; in the assay on ERK2 it was 51%; in the assay with ERK3, 6%; in the assay on ERK4, 37%; in the assay with ERK5 it was 41%; with ERK8 it was 15%. Besides, the “%Inh” value with ERN1 is given as 28%; with FAK (setting [1]), 41%; in the assay on FER it was 55%; in the assay on FES it was 0%.
Take `Cn1cc(-c2ccc3c(c2)CCN3C(=O)Cc2cc(F)cc(F)c2F)c2c(N)ncnc21` [GSK2634140]: the “%Inh” value turned out to be 9% with ERK1; 9% in the assay on ERK2; 0% with ERK3; 0% with ERK4; 0% in the assay on ERK5; 0% in the assay with ERK8. Further, the “%Inh” value in the assay on ERN1 stood at 11%; in the assay on FAK (setting [1]) it was 5%; in the assay on FER, 39%; in the assay on FES, 0%.
In the case of `CS(=O)(=O)c1cccc(CNc2nc(Nc3ccc4c(c3)CCC(=O)N4)ncc2C(F)(F)F)c1`, the “%Inh” value is recorded as 0% in the assay with ERK1; 17% in the assay on ERK2; 0% with ERK3; 0% with ERK4; 15% in the assay on ERK5; 90% in the assay with ERK8. In addition, the “%Inh” value in the assay on ERN1 is 0%; in the assay with FAK (1 µM), 100%; in the assay with FER it was 0%; with FES, 12%.
